In all, about 68,000 sequences were measured (“fluorescence intensity (a.u.)”: median about 9,100, highest 2% from about 16,000 on). The sample holds the highest values, similar sequences and a random draw of the others, so the mix is not that of the screen.
Each sequence was assayed against OsWRKY34 (Oryza sativa, UniProt Q0JBA9 1-250) (assay: protein-binding microarray (RPBM); PBS, 2% BSA, 51.3 ng/ul salmon testes DNA, 50 uM zinc acetate, 200 nM TF, 25 C, 1 h; high values mean tight binding). Details: protein: recombinant; tags: N-terminal polyhistidine and DsRed monomer fusion (pET32a); label: CyDye5-dUTP incorporated in the synthesized complementary strand; 3' TTTTT single-stranded linker to array surface; dsDNA, one strand shown.
OsWRKY34, sequence (Q0JBA9 entry or part of it): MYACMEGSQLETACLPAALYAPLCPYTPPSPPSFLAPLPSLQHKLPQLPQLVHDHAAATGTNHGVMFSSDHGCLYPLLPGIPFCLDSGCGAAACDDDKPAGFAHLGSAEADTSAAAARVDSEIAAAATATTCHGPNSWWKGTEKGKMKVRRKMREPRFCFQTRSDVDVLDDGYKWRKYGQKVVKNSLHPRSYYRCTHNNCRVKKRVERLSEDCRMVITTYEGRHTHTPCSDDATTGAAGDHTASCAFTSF
Summary of the method: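 In PBS with 2% BSA, salmon testes DNA and 50 µM zinc acetate, 200 nM protein was incubated on a custom Agilent array at 25 °C for 1 h and then washed off. The array had been made double-stranded by primer extension with Cy5-dUTP and blocked with 2% BSA. The proteins were transcription factors fused N-terminally to polyhistidine and DsRed, expressed in E. coli BL21-CodonPlus and purified on Ni–NTA. The binding signal is per-feature fluorescence intensity (arbitrary units) from an Axon 4000B scanner.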
“ATCCAACCCAACTCCCGTTGCTTTTTGTTGGACCCACTTGCGGAGTCACCTAGTGCAG” was tested, and the binding signal was 8110 fluorescence intensity (a.u.). With “ATAGATGACGCCGTTGATTTTTTCTCATATGTTTGACCATCGGAGTCACCTAGTGCAG” the binding signal was 11600 fluorescence intensity (a.u.). “CCGCCGCCGCCTCCTGCTCCTTCGACCTGCCCCGGCCCCGCGGAGTCACCTAGTGCAG” was tested, and the binding signal was 8870 fluorescence intensity (a.u.). For “TTTCTTTTTCTTGGTTTTTTTTTGTCTTTTCTTCTTTTTCCGGAGTCACCTAGTGCAG”, the binding signal was 18200 fluorescence intensity (a.u.). For “ATTGCAGCCTTCGCCTCCTTTCCTTCAGGTACACATATTGCGGAGTCACCTAGTGCAG”, the binding signal was 9850 fluorescence intensity (a.u.). In the case of “GTCGGCGTCGGCGTCGGCGTCGGCGGGCGGGAGGCGGGAGCGGAGTCACCTAGTGCAG”, the binding signal is reported as 8650 fluorescence intensity (a.u.). For “CCATTGTTTTCTTCTTGTCCTTTTAGAGATGTTGGGTACACGGAGTCACCTAGTGCAG”, the binding signal was 8240 fluorescence intensity (a.u.). In the case of “TTTGCAGGTTTCGTTTGCATTTGCGGGGCGGGCATATATGCGGAGTCACCTAGTGCAG”, the binding signal is reported as 21600 fluorescence intensity (a.u.). In the case of “TAGGTGTGGTGTGTGGAGAAGCGGTGGACCGACCGACGACCGGAGTCACCTAGTGCAG”, the binding signal is reported as 8450 fluorescence intensity (a.u.). With “TTCTTTCCTTACGATTTTTGCTCCTGCTCTAGTTCTTGTTCGGAGTCACCTAGTGCAG” the binding signal was 8140 fluorescence intensity (a.u.). For “GCGCTTCTGACCACCACGTGCATTTCCATTTCCCGCTGCACGGAGTCACCTAGTGCAG”, the binding signal was 12700 fluorescence intensity (a.u.). In the case of “CCCCACATCTTTTGCTAGCATGCCCCTACCCATTCATATTCGGAGTCACCTAGTGCAG”, the binding signal is reported as 10500 ± 300 fluorescence intensity (a.u.). In the case of “CGATTATTTCACTAGAGGCAACCATACTGCTACCAAATCCCGGAGTCACCTAGTGCAG”, the binding signal is reported as 10200 fluorescence intensity (a.u.). In the case of “TCGTCGGCGTCGCGTTCACGGCCGCCGTGGCCGTGGCCGTCGGAGTCACCTAGTGCAG”, the binding signal is reported as 16500 fluorescence intensity (a.u.). For “GTTTGGGATGTCGCGGGGATTTAGGGGCGGTGGGTGGTTTCGGAGTCACCTAGTGCAG”, the binding signal was 39300 fluorescence intensity (a.u.). “ATTTCCCCTGAACTCTACGTTTACAGGTTATGGTTATCTCCGGAGTCACCTAGTGCAG” was tested, and the binding signal was 8350 fluorescence intensity (a.u.). “CTCCGCCGTCGCGTCCCCGCCGCCGCCGCCCGCCTTCCCCCGGAGTCACCTAGTGCAG” was tested, and the binding signal was 9960 fluorescence intensity (a.u.). In the case of “TGCTTTGGTTGTCTTCTTTATCTAGAAGGCTTTGATTGCTCGGAGTCACCTAGTGCAG”, the binding signal is reported as 9520 fluorescence intensity (a.u.). With “ACAACTCACTCTCTTCATTTTCCATTCTCGTGCTTTTCAACGGAGTCACCTAGTGCAG” the binding signal was 16600 fluorescence intensity (a.u.). In the case of “CGTTGGAAAGCTACTGTTTTGACCCGTTCACACCACTACGCGGAGTCACCTAGTGCAG”, the binding signal is reported as 9680 fluorescence intensity (a.u.). For “CGCCGCCGCCGCCGCCGCCGCGCTCGCTCGCTCGCTTCTTCGGAGTCACCTAGTGCAG”, the binding signal was 10200 fluorescence intensity (a.u.). For “CCGCGGGTGGGGAGATTTGACCGGCGTTGACTCCGGGATGCGGAGTCACCTAGTGCAG”, the binding signal was 14300 fluorescence intensity (a.u.). “ACCGAATCCGAATCCCGCGTTTCTTTGTTGCGCGCGCGACCGGAGTCACCTAGTGCAG” was tested, and the binding signal was 10100 fluorescence intensity (a.u.). “CTCCGTTTTTTAATAGATGACGCCGTTGACTTTTTCTCACCGGAGTCACCTAGTGCAG” was tested, and the binding signal was 27800 fluorescence intensity (a.u.). “AATACTTGCGAGCTCCGATCTCTTCTTCTTCTTCGTGAGCCGGAGTCACCTAGTGCAG” was tested, and the binding signal was 8180 fluorescence intensity (a.u.). “TTGAGTTGTGTTCTTGGTTGGGGAGGAGGAGGAGGAGATGCGGAGTCACCTAGTGCAG” was tested, and the binding signal was 15100 fluorescence intensity (a.u.). With “ACTGTTGGAGTGGGAGTGGGGAATTCTAGGGTTTTGCAATCGGAGTCACCTAGTGCAG” the binding signal was 12300 fluorescence intensity (a.u.). For “TCAAACACGTACTAAAAAGTCAACGGTGTCAAACATTTTGCGGAGTCACCTAGTGCAG”, the binding signal was 15600 fluorescence intensity (a.u.). “CTACATGGGTGTTGACTCATTTTATTTATCTTTTTCTCCACGGAGTCACCTAGTGCAG” was tested, and the binding signal was 10300 fluorescence intensity (a.u.). In the case of “GTTTATTGTATTTGGAGTAAGTGATTGTAACTTTTTTTTACGGAGTCACCTAGTGCAG”, the binding signal is reported as 9200 fluorescence intensity (a.u.). For “CGGCGGTGGTCTCCGCCGTTGGATCTGGGCGTTGACTTGTCGGAGTCACCTAGTGCAG”, the binding signal was 9160 fluorescence intensity (a.u.). “CCCTGGCAAATGTTCTTTCTCCTCTATTTTCCATCTCCAACGGAGTCACCTAGTGCAG” was tested, and the binding signal was 9120 fluorescence intensity (a.u.). For “TCGGTTTGTTTTTTTCCGGTTTATCTTCTTTCGGTTTTTTCGGAGTCACCTAGTGCAG”, the binding signal was 18500 fluorescence intensity (a.u.). For “ATGTGTGGATTTATAAGGGTGAGTATATGTGTTTCGGGAACGGAGTCACCTAGTGCAG”, the binding signal was 8140 fluorescence intensity (a.u.). “AACTTCTTGCATGTGCCTTTTTTATCATCTGCATATATTTCGGAGTCACCTAGTGCAG” was tested, and the binding signal was 10300 fluorescence intensity (a.u.). With “TGTACGTGACCAGTAACGCGTTGACCTTTTCTTTGTTGAACGGAGTCACCTAGTGCAG” the binding signal was 17000 fluorescence intensity (a.u.). “GATCCGCGGCGCGGGTGGGGTTGTGGGGCGGGCGGAGATGCGGAGTCACCTAGTGCAG” was tested, and the binding signal was 19200 fluorescence intensity (a.u.). In the case of “GGACGGAGGGGCGGGGTGCGACGCGGACGGCGGCGGCGGGCGGAGTCACCTAGTGCAG”, the binding signal is reported as 13500 fluorescence intensity (a.u.). For “ACTTGCCTTGTTTCTTGTTCTTGTTCATTTCGACCGTTGTCGGAGTCACCTAGTGCAG”, the binding signal was 17100 fluorescence intensity (a.u.). “TTTTGACTTTCTCTTACACTGTTTGACCATTTATCTTATTCGGAGTCACCTAGTGCAG” was tested, and the binding signal was 14000 fluorescence intensity (a.u.). With “CTCCTCTCTCTCTCAGCTCACCACACCTCGAGTCGCCGCCCGGAGTCACCTAGTGCAG” the binding signal was 8180 fluorescence intensity (a.u.). “CAGTTCTTCGTTCTTGTCTTTACTCTCATGATTTTCTCTTCGGAGTCACCTAGTGCAG” was tested, and the binding signal was 10900 fluorescence intensity (a.u.). For “TGATATGTTGGTGAATGGTAATTTTTTGGGTTGATATATTCGGAGTCACCTAGTGCAG”, the binding signal was 11200 fluorescence intensity (a.u.). With “ATTTGCACCTGTTGAATGGGCATGTCTTGTGTGTGTTTCTCGGAGTCACCTAGTGCAG” the binding signal was 8400 fluorescence intensity (a.u.). “TGTAAGCTTATGTGTCATCTTTCTTTGTTTGTGAAGAACCCGGAGTCACCTAGTGCAG” was tested, and the binding signal was 8190 fluorescence intensity (a.u.). For “GTCATTGTTTGGAGTGGAGTTTTGCTTAGATTAATCTGTCCGGAGTCACCTAGTGCAG”, the binding signal was 8860 fluorescence intensity (a.u.). For “GCGGGGCGGTGACAACGACGGCGGTGCGGGGCGGTGGTGACGGAGTCACCTAGTGCAG”, the binding signal was 10300 fluorescence intensity (a.u.). In the case of “ACTGCCTTACCTGTTCATCTTCCAAACTGATTTGGTTTGTCGGAGTCACCTAGTGCAG”, the binding signal is reported as 9370 fluorescence intensity (a.u.). For “TCCGACATGCTGCCCTCGATCGAGCTCATCCATCGGCCCTCGGAGTCACCTAGTGCAG”, the binding signal was 9550 fluorescence intensity (a.u.). For “GCATTCGTTTCAGGCTGTTCCCAACCTCTCTCCCTTGTTTCGGAGTCACCTAGTGCAG”, the binding signal was 12000 fluorescence intensity (a.u.). With “GCTTCTACAATCGGATGGATTCACCATTGATTCTCGTTTTCGGAGTCACCTAGTGCAG” the binding signal was 8940 fluorescence intensity (a.u.). With “TTTATACATGGTTTGTGTTTTTCTCACTTTGGGTTGGGGACGGAGTCACCTAGTGCAG” the binding signal was 18000 fluorescence intensity (a.u.). With “ACATCAACACACCATCACTCGCACAAAACACACTAATAAACGGAGTCACCTAGTGCAG” the binding signal was 8440 fluorescence intensity (a.u.). With “CTTATCTCTCTCGTTTTCCACGCACACGTTTTTCAAACCGCGGAGTCACCTAGTGCAG” the binding signal was 8940 fluorescence intensity (a.u.). In the case of “TTAGTAGTATATCGTCACCAATTATTGTAGTTAGCTCCACCGGAGTCACCTAGTGCAG”, the binding signal is reported as 9580 fluorescence intensity (a.u.). For “AGGCCATCATCACTTTAGTCTTATTTTCGTCACCATCATCCGGAGTCACCTAGTGCAG”, the binding signal was 10300 fluorescence intensity (a.u.). In the case of “TCCCTAAATGTTTGACACCGTTGACCTTTTTAAAACATTTCGGAGTCACCTAGTGCAG”, the binding signal is reported as 17800 fluorescence intensity (a.u.).

Source: PMC7819943, “Rice protein-binding microarrays: a tool to detect cis-acting elements near promoter regions in rice”
